Experimental data from PubChem BioAssay AID1159580 (chemical genetic matrix, 2015).
“And” between values parts separate entries of the source, which are not always exact repeats. Identical values can stand only once. Among all 5,500 compounds or so, about 2,000 (36%) were called active. Not shown: some 18% with an inconclusive outcome. Cut-off read from the data, not from the text of the source: active = normalized growth mostly below about 0.91 (no sharp cut-off); inconclusive = no clear call, values can overlap the other calls; inactive = mostly above about 0.92. The list shows a part of the results.

Experiment: chemical genetic growth profiling, strain panel (AID 1159580);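 note: tested at 20 µM; growth read once vehicle control cultures reached saturation at 30 °C; 1 = growth at the plate median or of vehicle wells; lower values mean less growth of the strain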
Details: S. cerevisiae deletion strains, growth OD

Measured: normalized growth

CC(C)=CCc1c(O)cc2oc(C)cc(=O)c2c1O
active: locus YDR101C, strain arx1, active compounds read low 0.907 | locus YDR195W, strain ref2 1.16 [resistant] | locus YGL086W, strain mad1, active compounds read low 0.915 | locus YHR013C, strain ard1, active compounds read low 1.21 [resistant] | locus YHR142W, strain chs7, active compounds read low 0.851 | locus YHR200W, strain rpn10, active compounds read low 0.915 | locus YIL125W, strain kgd1, active compounds read low 0.904
inactive: locus YAL013W, strain DEP1, active compounds read low 0.96 | locus YAL021C, strain ccr4, active compounds read low 1.01 | locus YAL026C, strain drs2, active compounds read low 0.977 | locus YAL030W, strain snc1, active compounds read low 0.986 | locus YBL061C, strain skt5, active compounds read low 0.973 | locus YBR009C, strain hhf1, active compounds read low 0.984 | locus YBR021W, strain FUR4, active compounds read low 0.998 | locus YBR023C, strain chs3, active compounds read low 0.953 | locus YBR171W, strain sec66, active compounds read low 0.973 | locus YBR229C, strain ROT2, active compounds read low 1.01 | locus YBR231C, strain swc5, active compounds read low 0.98 | locus YBR279W, strain paf1, active compounds read low 0.982 | locus YCL011C, strain gbp2, active compounds read low 0.975 | locus YCL016C, strain dcc1, active compounds read low 0.969 | locus YCL029C, strain bik1, active compounds read low 0.986 | locus YCL061C, strain MRC1, active compounds read low 0.973 | locus YCL069W, strain vba3, active compounds read low 1.01 | locus YCR088W, strain abp1, active compounds read low 0.957 | locus YDL005C, strain med2, active compounds read low 0.981 | locus YDL035C, strain GPR1, active compounds read low 0.912 | locus YDL040C, strain nat1, active compounds read low 0.986 | locus YDL074C, strain BRE1, active compounds read low 0.947 | locus YDL101C, strain DUN1, active compounds read low 0.993 | locus YDL185W, strain tfp1, active compounds read low 0.98 | locus YDL192W, strain arf1, active compounds read low 0.93 | locus YDR001C, strain nth1, active compounds read low 0.976 | locus YDR069C, strain doa4, active compounds read low 1 | locus YDR137W, strain rgp1, active compounds read low 0.855 | locus YDR159W, strain sac3, active compounds read low 0.983 | locus YDR162C, strain NBP2, active compounds read low 0.903 | locus YDR297W, strain sur2, active compounds read low 0.973 | locus YDR318W, strain mcm21, active compounds read low 0.929 | locus YDR334W, strain swr1, active compounds read low 0.985 | locus YDR335W, strain msn5, active compounds read low 0.972 | locus YDR388W, active compounds read low 0.977 | locus YDR392W, strain spt3, active compounds read low 0.87 | locus YDR502C, strain sam2, active compounds read low 0.963 | locus YEL003W, strain gim4, active compounds read low 0.976 | locus YEL037C, strain rad23, active compounds read low 0.993 | locus YEL061C, strain CIN8 (second series), active compounds read low 0.979 | locus YEL061C, strain CIN8, active compounds read low 1 | locus YER015W, strain faa2, active compounds read low 0.983 | locus YER016W, strain bim1, active compounds read low 0.965 | locus YER110C, active compounds read low 0.989 | locus YER111C, strain swi4, active compounds read low 1 | locus YER155C, strain BEM2 (second series), active compounds read low 0.973 | locus YER155C, strain BEM2, active compounds read low 0.992 | locus YER167W, strain BCK2, active compounds read low 0.932 | locus YFR010W, strain ubp6, active compounds read low 0.98 | locus YGL078C, strain dbp3, active compounds read low 0.987 | locus YGL167C, strain pmr1, active compounds read low 0.996 | locus YGL173C, strain kem1, active compounds read low 0.985 | locus YGL227W, strain vid30, active compounds read low 0.968 | locus YGL240W, strain doc1, active compounds read low 0.968 | locus YGL248W, strain PDE1, active compounds read low 0.965 | locus YGL253W, strain hxk2, active compounds read low 0.964 | locus YGR078C, strain PAC10, active compounds read low 0.959 | locus YGR135W, strain pre9, active compounds read low 1 | locus YGR252W, strain gcn5, active compounds read low 0.878 | locus YHR027C, strain rpn1, active compounds read low 0.999 | locus YHR030C, strain SLT2, active compounds read low 1 and 0.999 | locus YHR079C, strain IRE1 (second series), active compounds read low 1 | locus YHR079C, strain IRE1, active compounds read low 0.971 | locus YHR094C, strain hxt1, active compounds read low 0.999 | locus YHR129C, strain ARP1, active compounds read low 0.987 | locus YIL066C, strain RNR3, active compounds read low 0.95 | locus YIL073C, strain SPO22, active compounds read low 1.01 | locus YIR030C, strain dcg1, active compounds read low 0.988 | locus YJL092W, strain hpr5, active compounds read low 0.975 | locus YJL095W, strain BCK1 (second series), active compounds read low 0.97 | locus YJL095W, strain BCK1, active compounds read low 0.928 and 0.969 | locus YJL115W, strain asf1, active compounds read low 0.984 | locus YJL129C, strain trk1, active compounds read low 0.951 | locus YJL134W, strain LCB3, active compounds read low 1 | locus YJL154C, strain vps35, active compounds read low 0.983 | locus YJL164C, strain tpk1, active compounds read low 0.929 | locus YJL166W, strain qcr8, active compounds read low 0.972 | locus YJL168C, strain set2, active compounds read low 0.999 | locus YJL187C, strain SWE1 (second series), active compounds read low 0.966 | locus YJL187C, strain SWE1, active compounds read low 0.98
